PubChem BioAssay (NCI)
Compounds without any hit were thinned out: in the full panel of roughly 83,000, 20% have a hit.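 The endpoint reported here, percent growth, reads 100 for growth as untreated, 0 for no net growth and -100 for all cells dead.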 Values without a mark were called inactive. Activity calls are given as the source filed them. The calls were made as follows: active = growth percent below 10; inactive = the rest.

What was measured:
Test in all cases: NCI-60 one-dose screen, 48 h (100 = growth as untreated, 0 = no growth, -100 = all killed)
Conditions in all cases: 10 µM unless noted
[1] = system: HCT-15 colon
[2] = system: HT29 colon
[3] = system: SNB-75 CNS
[4] = system: SNB-19 CNS
[5] = system: U251 CNS
[6] = system: PC-3 prostate
[7] = system: SK-MEL-5 melanoma
[8] = system: UACC-62 melanoma
[9] = system: LOX IMVI melanoma
[10] = system: SK-MEL-28 melanoma
[11] = system: SK-MEL-2 melanoma
[12] = system: EKVX NSCLC
[13] = system: SN12C renal
[14] = system: UO-31 renal
[15] = system: TK-10 renal
[16] = system: ACHN renal
[17] = system: CAKI-1 renal
[18] = system: A498 renal
[19] = system: CCRF-CEM leukemia
[20] = system: MOLT-4 leukemia

Row | SMILES | growth [1] | growth [2] | growth [3] | growth [4] [%] | growth [5] [%] | growth [6] [%] | growth [7] | growth [8] [%] | growth [9] [%] | growth [10] [%] | growth [11] [%] | growth [12] [%] | growth [13] [%] | growth [14] | growth [15] [%] | growth [16] [%] | growth [17] | growth [18] | growth [19] | growth [20]
1 | CC(=O)NCC(=O)Nc1ccc(-c2nnc3ccccn23)nc1.CC(=O)NCC(=O)Nc1ccc(-c2nnc3ccccn23)nc1.[Pt+2] | 109% | 98.3% | 132% | 107 | 99.4 | 101 | 108% | 110 | 106 | 118 | 91.4 | 110 | 106 | 106% | 103 | 103 | 115% | 101% | 93.3% | 96.9%
2 | Cc1c2c(cn1Cc1ccccc1)CCc1cn[nH]c1-2 | 99.3% | 94.5% | 92.2% | 86.9 | 89.3 | 74.9 | 89% | 76.8 | 90.8 | 105 | 96.4 | 99.1 | 98.3 | 75.2% | 118 | 99.6 | 84.1% | 108% | 77% | 85.1%
3 | CC(=O)C(C(C)=O)c1nc2sc3cc(Cl)ccc3n2c(=N)c1C#N | 94.2% | 92.4% | 41.2% | 78.8 | 82.3 | 65.2 | 74.6% | 61.6 | 79.7 | 103 | 86.8 | 70.7 | 90 | 58.4% | 117 | 84 | 85.7% | 84.5% | 91.9% | 67%
4 | O=C(NCc1cn(Cc2cccc(Oc3ccccc3)c2)nn1)c1cccnc1NCc1ccc(Cl)cc1 | 21.7% | 9.24% (active) | 11% | 41.3 | 21.2 | 10 | 11.3% | 27.8 | 39.4 | 29.5 | 13.9 | 30.7 | 40.9 | 30.5% | 62.2 | 41.9 | 32.2% | -4.32% (active) |  | 14.6%
5 | C/C(=N\NC(=O)Cn1c(-c2ccc(S(C)(=O)=O)cc2)nc2cc(Cl)ccc21)c1ccc(Cl)cc1 | 77% | 79.7% | 69.7% | 84.3 | 79.7 | 49.2 | 84.2% | 76.2 | 89.4 | 90 | 91.1 | 76.6 | 84 | 62.7% | 101 | 85.8 | 74% | 89.8% | 76.2% | 61.5%
6 | NC(N)=N/N=C(/c1ccccc1)c1ccc(N)cc1 | 106% | 132% | 122% | 106 | 97.5 | 127 | 101% | 91.2 | 95 | 150 | 112 | 88.2 | 96.2 | 95% | 135 | 107 | -0.33% (active) |  | 124% | 107%
7 | CCN1CCN(c2ccc(Nc3cc(-c4cccnc4Nc4c(Cl)c(OC)cc(OC)c4Cl)ncn3)cc2)CC1 | 63.3% | 31.9% | 42.8% | 81 | 71.6 | 55.3 | 74% | 85.9 | 44.7 | 100 | 74.9 | 87.4 | 56.6 | 52.8% | 68.1 | 42.6 | 48.5% | 21.8% | 31.6% | 9.51% (active)
8 | O=C1N/C(=N/O)S/C1=C/c1cn(-c2ccccc2)nc1-c1ccccc1 | 86.5% | 112% | 70.6% | 107 | 97 | 89.3 | 102% | 102 | 68.6 | 113 | 100 | 87.7 | 96.1 | 57.5% | 108 | 100 | 77.2% | 85.6% | 91.6% | 91.9%
9 | CCOC(=O)Cc1csc2nc(-c3ccccc3)nn12 | 113% | 106% | 105% | 90.2 | 106 | 101 | 107% | 98.6 | 89 | 117 | 114 | 105 | 106 | 97% | 126 | 99.7 | 111% | 90.4% | 103% | 111%
10 | COC(=O)Nc1nc2ccc(C(=O)C3CC3)cc2[nH]1 | -1.31% (active) | 1.32% (active) | 9.46% (active) | 13.5 | 12.8 | 14.7 | 8.13% (active) | 30.3 | 34.7 | 49 | 27.9 | 32.7 | 19.7 | 6.33% (active) | 35.5 | 37.1 | 27.1% | 6.47% (active) | -22.3% (active) | -16% (active)
11 | O=C(Nc1ccccc1)c1sc(-c2cccc(C(F)(F)F)c2)cc1O | 69.5% | 93.7% | 78.5% | 69.6 | 51.6 | 81 | 18.4% | 23.3 | 86.4 | 53 | 33.4 | 81.5 | 83.7 | 77.6% | 96.5 | 79.5 | 74.6% |  | 87.4% | 87.7%
12 | CN1CCN(C(=O)[C@]23CCC(C)(C)C[C@@H]2C2=CC[C@@H]4[C@@]5(C)Cc6c([nH]c7ccccc67)C(C)(C)[C@@H]5CC[C@@]4(C)[C@]2(C)CC3)CC1 | 81.5% | 71.3% | 56.6% | 91.8 | 78.3 | 64.8 | 94% | 95.9 | 77.4 | 89.6 | 95.1 | 77 | 88.1 | 57.7% | 92.4 | 86.9 | 55.2% | 96.5% | 71% | 63%
13 | O=C(C[C@@]1(O)C(=O)Nc2c(Cl)ccc(Cl)c21)c1ccc(C2CC2)cc1 | 19.1% | 12.4% | -29.9% (active) | 36.8 | 31.3 | 31.4 | 38.8% | 42.1 | 38.1 | 52.6 | 43.1 | 46.5 | 32.2 | 37.9% | 70.4 | 39.6 | 34.4% | -32.7% (active) | 15.9% | 18.9%
